# Out of some 7,400 compounds screened, about 4,100 (55%) were called active. The set was probably picked from earlier hits. Not all results are given here. Unmarked numbers belong to inactive results.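 Rule for the calls: active = inhibition of yeast growth at or above a set limit in either of two repeat tests at 20 µM; inactive = the rest.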
# Test: growth inhibitors of tim10-1 mutant yeast, confirmation, single concentration, luminescence, S. cerevisiae (AID 463213);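 note: tim10-1 mutant grown at permissive 25 °C to find synthetic lethal compounds; 0% = DMSO yeast wells and 100% = medium wells without yeast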
# Conditions: S. cerevisiae tim10-1 ts strain growth, BacTiter-Glo, 24 h; at 20 µM; active compounds read high
row,SMILES,inhibition
1,COc1ccc2nc(N3CCN(C(=O)c4ccc([N+](=O)[O-])o4)CC3)sc2c1,-0.8%
2,CCc1cccc(CC)c1NC(=S)NCc1ccc2[nH]c(C)cc2c1,35.8% (active)
3,C/C(=N\Nc1nc(Nc2ccccc2)nc(N2CCOCC2)n1)c1cccs1,24.8%
4,O=C(NC(Nc1nc2ccc([N+](=O)[O-])cc2s1)(C(F)(F)F)C(F)(F)F)c1ccccc1,86.6% (active)
5,O=[N+]([O-])c1ccc(N/N=C/c2ccccc2)cc1,27%
6,O=C(CCCN1C(=O)/C(=C/c2ccccc2)SC1=S)Nc1ccc(O)cc1,28.7% (active)
7,C/C(=N\NC(=O)CNc1cccc2ccccc12)c1ccc(Br)s1,26.1%
8,O=S(=O)(Nc1cccc(Oc2ccc(Cl)cc2)n1)c1ccc(F)cc1,45% (active)
9,CCSC1=C(C#N)C(=O)n2c1cc1c2CCCC1,52.3% (active)
10,ONC(=Nc1ccc(Cl)cc1)c1ccccc1Cl,31.5% (active)
11,CCOC(=O)c1ccc(NC(=O)c2nc[nH]c2C(=O)NCc2ccccc2)cc1,41.4% (active)
12,CN(C)CCCN(C(=O)c1ccc(S(=O)(=O)N2CCCc3ccccc32)cc1)c1nc2ccc(F)cc2s1,44.5% (active)
13,O=C(CCc1ccc(S(=O)(=O)N2CCOCC2)cc1)Nc1ccc2ccccc2c1,28.1%
14,CN(C)C(=O)c1ccc2c(c1)C1C3CCC(C3)C1C(c1ccccc1)N2 (stereo unspecified),25.9%
15,CC(C)c1nccn1S(=O)(=O)c1cc([N+](=O)[O-])ccc1Cl,28.7%
16,CSc1nnc2ccc(-c3ccc(C)cc3)nn12,24.9%
17,COc1cc(C(=O)Nc2nccs2)cc(OC)c1OC,29%
18,Cc1ccc(NC(=O)CN2CCC3(O)CCCCC3C2c2ccc3c(c2)OCO3)c(C)c1 (stereo unspecified),37.5% (active)
19,Cc1ccc(/C(N)=N/OC(=O)COc2ccc(Cl)c(C)c2)cc1,29.1%
20,Cc1cccc(N=Nc2c(O)[nH]c3ccc(F)cc23)c1,51.5% (active)
21,CC1CCCC(C)N1C(=O)CN1CCN(c2nc(-c3ccc(F)cc3)cs2)CC1 (stereo unspecified),37.2% (active)
22,Cc1nonc1C(=O)N/N=C/c1ccc(O)cc1,44.9% (active)
23,COc1ccc(/C(C)=N/NC(=O)c2ccc3nc[nH]c3c2)cc1,-11.2%
24,CSc1nnc(NC(=O)c2nc(S(=O)(=O)Cc3ccc(C)cc3)ncc2Cl)s1,-0.5%

row,SMILES,inhibition
1,CNC(=O)/C(C#N)=C/c1c(F)cccc1Cl,50.1% (active)
2,Cc1ccc(N2C(=O)C(Cc3ccccc3)NC2=S)cc1 (stereo unspecified),16.7%
3,Cc1cc(Br)ccc1NC(=O)c1sc2ncn(CC(=O)N3CCN(c4ccccn4)CC3)c(=O)c2c1C,-10.2%
4,O=C(NCCN1C(=O)S/C(=C\c2cccnc2)C1=O)c1cccc(OC(F)F)c1,27.6%
5,CC(=NCc1ccco1)c1c(C(F)(F)F)[nH]n(-c2nc3ccccc3s2)c1=O,63.5% (active)
6,COc1ccc2nc(/N=C(\N)NC(=O)Nc3ccccc3)nc(C)c2c1,51% (active)
7,CCn1nc(C)c(NC(=O)/C=C/c2ccc(OC)c(COc3ccc(Br)cc3)c2)c1C,19.9%
8,O=C1[C@@H](c2ccccc2)[C@@H](c2ccccc2)N1c1cccnc1,66.5% (active)
9,CN1c2ccccc2-c2nc3ccccc3n2C1c1ccco1 (stereo unspecified),19.8%
10,OC(CNCC1CCCO1)Cn1c2ccc(Br)cc2c2cc(Br)ccc21 (stereo unspecified),3.65%
11,COC(=O)CSc1snnc1-c1ccc(Cl)c(Cl)c1,31.9% (active)
12,CCOC(=O)/C=C/c1ccc(C(F)(F)F)cc1S(=O)(=O)NC(C)(C)C,29.9%
13,CCOC(=O)c1ccc(N2C(=O)CC(N3CCC(C(=O)OCC)CC3)C2=O)cc1 (stereo unspecified),47.8% (active)
14,Cc1ccc(C(C[N+](=O)[O-])c2c(C)cc3ccccn23)cc1 (stereo unspecified),30.6% (active)
15,CCOC(=O)C1Sc2[nH]c(=O)sc2C(c2ccc(Cl)cc2)C1C(=O)OCC (stereo unspecified),33.5% (active)
16,O=C1CSC(=S)N1c1ccc(Cl)c(Cl)c1,34.4% (active)
17,Cc1cccc(NC(=S)N2CCC(c3nc4ccccc4s3)CC2)c1,30.5%
18,COc1cccc(C(=O)Nc2cc3c(cc2Br)OCCCO3)c1,9.95%
19,COc1ccc(CNC(=O)/C(C#N)=C/c2cccc(OC)c2OC)cc1,78.2% (active)
20,c1c2c(cc3sc(N4CCCCC4)nc13)OCCO2,27.8%
21,Cc1ccc(S(=O)(=O)NC(C(=O)N2CCOCCOCCOCCOCC2)c2ccccc2)cc1 (stereo unspecified),0.85%
22,CC1=CC(C)(C)Nc2ccc(OC(=O)CN3C(=O)C4CCCCC4C3=O)cc21 (stereo unspecified),22.8%
23,CN(C(=O)COc1nnc(-c2cccs2)c(-c2cccs2)n1)c1ccccc1,17%
24,COc1ccc(C(=O)Nc2ccccc2C(=O)N/N=C/c2ccc(O)c(OC)c2)cc1,91.6% (active)

row,SMILES,inhibition
1,S=c1[nH]c2ccccc2c2ccccc12,7.95%
2,CCC(=O)N1CCc2cc(S(=O)(=O)NC(C(=O)N3CCc4ccccc4C3)C(C)C)ccc21 (stereo unspecified),22.2%
3,O=C(N/N=C\c1cccc(Br)c1)c1ccccc1-n1cccc1,51.5% (active)
4,N/C(=N\OC(=O)CCc1ccccc1)c1ccc(Cl)cc1,57.7% (active)
5,Cc1onc(NC(=O)c2ccc([N+](=O)[O-])o2)c1Br,45.9% (active)
6,Cc1cc(N=Nc2ccc3ccccc3c2)ccc1O,36.4% (active)
7,Brc1ccc(C2=CC(c3ccco3)n3ncnc3N2)cc1 (stereo unspecified),18.9%
8,CCOC(=O)C1Cn2c(nc3c(c2=O)C(C)(CC)Cc2ccccc2-3)S1 (stereo unspecified),10%
9,CC(=NCc1ccc2c(c1)OCO2)C1=C(O)c2ccccc2C1=O,40.3% (active)
10,Cc1nnnn1/C(=C\c1ccccc1)C(=O)OCC(=O)N1CC2(C)CC1CC(C)(C)C2 (stereo unspecified),48.4% (active)
11,COc1ccc2nc(NC(=O)[C@@H]3CCCN3C(=O)c3cccs3)sc2c1,19.9%
12,Clc1ccccc1CSc1nnc(-c2ccco2)c(-c2ccco2)n1,27.3%
13,O=C(C(=O)N1CCc2ccccc2C1)c1c[nH]c2ccccc12,12.1%
14,CCOc1ccc(C(c2c(C)[nH][nH]c2=O)c2c(C)[nH][nH]c2=O)cc1OCC,36.1% (active)
15,Cc1ccc2nc(N(CCN(C)C)C(=O)C3=COCCO3)sc2c1,35.6% (active)
16,Cc1cccc(NC(=O)c2ccc([N+](=O)[O-])o2)c1,50.1% (active)
17,C=CCCC(=O)Nc1nc(C)c(-c2csc(Nc3ccc(Cl)cc3)n2)s1,19.9%
18,O=C(Nc1ccccc1Cl)/C(Cl)=C(\Cl)S(=O)c1ccccc1 (stereo unspecified),55% (active)
19,CC(=O)Cc1nsc(NC(=O)c2csc3c2CCCC3)n1,29.6%
20,Nc1nc(-c2ccccc2)cc(-c2ccccc2)n1,10%
21,S=c1[nH]nc(-c2cccnc2)n1/N=C/C(Cl)=C\c1ccccc1,33.9% (active)
22,Cc1nn2c(c1-c1ccccc1)N=C(c1ccco1)CC2c1ccccc1 (stereo unspecified),28.9%
23,COc1ccccc1N1CCN(C(=O)c2cc(=O)c3cc(C)cc(C)c3o2)CC1,24.9%
24,Oc1c(C(c2ccccn2)N2CCOCC2)ccc2cccnc12 (stereo unspecified),16.2%

row,SMILES,inhibition
1,COc1ccc(Cn2c(-c3ccc(Cl)cc3)c[n+]3ccccc23)cc1,32.9% (active)
2,CCCCNC(=S)N/N=C1\CCCCc2ccccc21,22.1%
3,O=C(CSc1cccc2cccnc12)N/N=C/c1cccnc1,36% (active)
4,CCC(=O)Nc1nc2ccccc2n1Cc1ccccc1C,18%
5,CCCN(CC1COc2ccccc2O1)C(=S)Nc1ccc(C)cc1 (stereo unspecified),36.7% (active)
6,O=C(c1cccs1)N(C(=O)c1cccs1)c1ccccn1,20.9%
7,O=C1OC(/C=C/c2ccccc2)=NC/1=C/c1ccco1,3%
8,CCCCC(O)(CCCC)C(=O)NN(C(=O)CCl)c1ccccc1,36.3% (active)
9,COc1ccc(/C=C(\C#N)C(=O)ONC2=NCCCCC2)cc1,66.8% (active)
10,CCOC(=O)C(=Cc1ccccc1OC)C(=O)OCC,30.1% (active)
11,Clc1ccc(Nc2ccc3ccccc3n2)cc1,50.6% (active)
12,CCc1ccc(C(=O)NC(=S)Nc2ccccc2N2CCOCC2)cc1,17.1%
13,O=C(Nc1nc(-c2ccco2)c(-c2ccco2)s1)c1ccco1,65.9% (active)
14,Cc1oc2cc(Br)c(O)c(Br)c2c1C(=O)c1ccccc1,36.2% (active)
15,COc1ccc(C(=O)NC(=S)NNC(=O)c2c(-c3ccccc3)noc2C)cc1,18.1%
16,Cc1cccc(CN2CCC(CNC(=O)Nc3ccc(F)c(Cl)c3)CC2)c1,14.9%
17,Cc1ccc2c(N)c(C(=O)c3ccccc3)sc2n1,29.6%
18,Fc1cccc(Cl)c1CSc1ccc(-c2ccco2)nn1,39.5% (active)
19,Cc1ccc(C(=O)NC(=S)Nc2ccccc2C)cc1,29.8% (active)
20,CCOc1ccccc1/C=c1\sc2nc(-c3ccco3)nn2c1=O,49.4% (active)
21,O=C1c2ccccc2S(=O)(=O)N1CC(O)Cn1c2ccccc2c2ccccc21 (stereo unspecified),51.1% (active)
22,COc1ccc(CS(=O)/C(Cl)=C(/Cl)C(=O)Nc2ccc(OC)nc2)cc1 (stereo unspecified),34.8% (active)
23,Cc1[nH]c2ccccc2c1C(=O)COC(=O)c1c(-c2ccccc2)noc1C,45.4% (active)
24,COc1ccccc1CSc1ncc(-c2ccc([N+](=O)[O-])cc2)[nH]1,27.1%

# — PubChem BioAssay AID463213 (Sanford-Burnham Center for Chemical Genomics, 2010)
